In PubChem BioAssay (NCI):
This is part of a sample that, as a whole, favours compounds with a hit. Of some 79,000 tested, about 15% had one in any assay. Calls of active or inactive are those of the source. Cut-off read from the data, not from the text of the source: active = growth inhibition above about 70%; inactive = the rest.

How the values were obtained:
[1] = NCI Yeast Anticancer Drug Screen. Data for the rad50EPP+ strain (AID 151);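 note: 0% = growth of vehicle-treated control cultures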; conditions: S. cerevisiae rad50 mutant strain, hits give high values
Summary of the method: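 Measured: growth inhibition of rad50EPP+ yeast. Reference: vehicle-treated controls. Screen uses strains with defined genetic alterations in DNA damage repair or cell cycle control.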

[2] = NCI Yeast Anticancer Drug Screen. Data for the mgt1 strain (AID 153); conditions: S. cerevisiae mgt1 mutant growth inhibition, hits give high values
Summary of the method: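 Compounds were applied to mgt1 mutant yeast, and growth was then compared against vehicle-treated control cultures to give percent inhibition.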

[3] = NCI Yeast Anticancer Drug Screen. Data for the rad50 strain (AID 155);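 note: 0% = growth of vehicle-only cultures of the same strain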; conditions: S. cerevisiae rad50 strain growth inhibition, hits give high values
Summary of the method: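 Yeast carrying a defined DNA repair defect were exposed to test compounds, and growth was compared with vehicle-treated controls to give percent inhibition.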

[4] = NCI Yeast Anticancer Drug Screen. Data for the mec2-1 strain (AID 157); conditions: S. cerevisiae mec2-1 strain, hits give high values
Summary of the method: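 Compounds were applied to mec2-1 yeast cells. Their growth was then compared with that of vehicle-treated cultures to give growth inhibition.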

[5] = NCI Yeast Anticancer Drug Screen. Data for the rad14 strain (AID 159);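 note: 0% = growth of vehicle-treated control cultures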; conditions: S. cerevisiae rad14 strain growth inhibition, hits give high values
Summary of the method: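 Yeast cells carrying a defined DNA-repair defect were exposed to compounds, and growth inhibition was calculated relative to vehicle-treated control cultures.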

[6] = NCI Yeast Anticancer Drug Screen. Data for the sgs1 mgt1 strain (AID 161);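 note: 0% = growth of cultures given vehicle only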; conditions: S. cerevisiae sgs1 mgt1 strain, hits give high values
Summary of the method: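 Growth of a repair-deficient yeast mutant was monitored after compound treatment and expressed as inhibition relative to vehicle-treated cultures.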

[7] = NCI Yeast Anticancer Drug Screen. Data for the CLN2oe strain (AID 163);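 note: 0% = growth of vehicle-only control cultures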; conditions: S. cerevisiae CLN2oe strain, hits give high values
Summary of the method: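 Cells of an engineered yeast line with disturbed cell-cycle regulation are treated with compound. Inhibition of growth is then calculated relative to the vehicle-treated reference.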

[8] = NCI Yeast Anticancer Drug Screen. Data for the cln2 rad14 strain (AID 165);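 note: 0% = growth equal to vehicle treated cultures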; conditions: S. cerevisiae cln2 rad14 strain, hits give high values
Summary of the method: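 Strain: cln2 rad14 yeast, altered in cell cycle control and DNA damage repair. Read-out: growth inhibition vs vehicle.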

[9] = NCI Yeast Anticancer Drug Screen. Data for the wt2 strain (AID 169);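 note: 0% = growth of vehicle-treated yeast cultures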; conditions: S. cerevisiae wt2 strain growth inhibition, hits give high values
Summary of the method: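 Growth of compound-treated yeast is measured and expressed as inhibition relative to vehicle-only controls.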

[10] = NCI Yeast Anticancer Drug Screen. Data for the mlh1 strain (AID 171);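 note: 0% = growth of vehicle-treated control cultures of the same strain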; conditions: S. cerevisiae mlh1 strain growth inhibition, hits give high values
Summary of the method: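 Test agents were incubated with yeast bearing a defined DNA damage repair or cell cycle control alteration; values are growth inhibition normalised to vehicle-treated cultures.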

[11] = NCI Yeast Anticancer Drug Screen. Data for the sgs1 strain (AID 173);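 note: 0% = growth of vehicle-only control cultures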; conditions: S. cerevisiae sgs1 mutant, hits give high values
Summary of the method: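 Strain with an altered DNA repair or cell cycle pathway exposed to compound. Growth then measured. Value = inhibition versus vehicle control.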

[12] = NCI Yeast Anticancer Drug Screen. Data for the mlh1 rad18 strain (AID 175); conditions: S. cerevisiae mlh1 rad18 strain growth inhibition, hits give high values
Summary of the method: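 A repair-deficient yeast strain is exposed to test compound, and growth is scored relative to vehicle-treated controls.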

[13] = NCI Yeast Anticancer Drug Screen. Data for the rad18 strain (AID 177); conditions: S. cerevisiae rad18 mutant growth inhibition, hits give high values
Summary of the method: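 DNA-repair-defective yeast; compound treatment; growth inhibition scored against vehicle.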

[14] = NCI Yeast Anticancer Drug Screen. Data for the bub3 strain (AID 167); conditions: S. cerevisiae bub3 mutant strain, hits give high values
Summary of the method: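 Compounds were applied to a genetically altered yeast strain carrying a cell-cycle control defect. Growth inhibition was scored against vehicle-treated controls.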

[15] = at 5.0 µM (retest, dose inferred, filed as 0.5)
[16] = at 50.0 µM (retest, dose inferred, filed as 5.0)

Measured: growth inhibition

CCCCCCC(CCl)c1sc(-c2csc(CCNC(=O)OC(C)(C)C)n2)nc1C(=O)OC (stereo not drawn)
active: [2]; at 100.0 µM 98% | [3]; at 100.0 µM 97% | [4]; at 100.0 µM 96% | [5]; at 100.0 µM 97% | [9]; at 100.0 µM 97% | [10]; at 100.0 µM 97% | [11]; at 100.0 µM 97% | [12]; [16] 88% | [13]; at 100.0 µM 96%
inactive: [1]; at 1.2 µM -1% | [1]; at 3.7 µM 1% | [1]; at 11.0 µM 2% | [1]; at 33.0 µM 4% | [1]; at 100.0 µM 19% | [2]; at 1.2 µM -1% | [2]; at 3.7 µM -3% | [2]; at 11.0 µM -6% | [2]; at 33.0 µM 2% | [3]; at 1.2 µM -1% | [3]; at 3.7 µM 1% | [3]; [15] -23% | [3]; at 11.0 µM 5% | [3]; at 33.0 µM 24% | [3]; [16] 11% | [3]; at 50.0 µM -2.85% | [4]; at 1.2 µM 0% | [4]; at 3.7 µM -3% | [4]; [15] -11% | [4]; at 11.0 µM 0% | [4]; at 33.0 µM 6% | [4]; [16] 39% | [4]; at 50.0 µM 30.1% | [5]; at 1.2 µM 0% | [5]; at 3.7 µM 1% | [5]; at 11.0 µM 6% | [5]; at 33.0 µM 23% | [6]; [15] 17% | [6]; [16] 27% | [6]; at 50.0 µM -13.5% | [7]; at 1.2 µM -3% | [7]; at 3.7 µM -2% | [7]; at 11.0 µM -9% | [7]; at 33.0 µM -10% | [7]; at 100.0 µM 66% | [8]; [15] 47% | [8]; [16] -2% | [8]; at 50.0 µM -42.5% | [9]; at 1.2 µM -3% | [9]; at 3.7 µM -5% | [9]; at 11.0 µM -5% | [9]; at 33.0 µM -6% | [10]; at 1.2 µM -3% | [10]; at 3.7 µM -2% | [10]; at 11.0 µM -4% | [10]; at 33.0 µM -1% | [11]; at 1.2 µM -2% | [11]; at 3.7 µM 0% | [11]; at 11.0 µM 1% | [11]; at 33.0 µM 14% | [12]; [15] -15% | [12]; at 50.0 µM 43.5% | [13]; at 1.2 µM -2% | [13]; at 3.7 µM 2% | [13]; at 11.0 µM 16% | [13]; at 33.0 µM 65%

O=C1C(C(O)(C(F)(F)F)C(F)(F)F)CCC1C(O)(C(F)(F)F)C(F)(F)F (stereo not drawn)
active: [8]; [15] 83%
inactive: [1]; at 1.2 µM -3% | [1]; at 3.7 µM -2% | [1]; at 11.0 µM 3% | [1]; at 33.0 µM 18% | [1]; at 100.0 µM 10% | [2]; at 1.2 µM 1% | [2]; at 3.7 µM 2% | [2]; at 11.0 µM 8% | [2]; at 33.0 µM 9% | [2]; at 100.0 µM 34% | [3]; at 1.2 µM -4% | [3]; at 3.7 µM -14% | [3]; [15] 2% | [3]; at 11.0 µM -22% | [3]; at 33.0 µM 3% | [3]; [16] 33% | [3]; at 50.0 µM 22.3% | [3]; at 100.0 µM 30% | [4]; at 1.2 µM 7% | [4]; at 3.7 µM 8% | [4]; [15] 9% | [4]; at 11.0 µM 10% | [4]; at 33.0 µM 20% | [4]; [16] 26% | [4]; at 50.0 µM 42.6% | [4]; at 100.0 µM 32% | [5]; at 1.2 µM 4% | [5]; at 3.7 µM 6% | [5]; at 11.0 µM 14% | [5]; at 33.0 µM 28% | [5]; at 100.0 µM 49% | [6]; [15] 4% | [6]; [16] 54% | [6]; at 50.0 µM 67.3% | [7]; at 1.2 µM 5% | [7]; at 3.7 µM 2% | [7]; at 11.0 µM 8% | [7]; at 33.0 µM 27% | [7]; at 100.0 µM 42% | [8]; [16] 46% | [8]; at 50.0 µM 14.2% | [14]; at 1.2 µM -1% | [14]; at 3.7 µM 0% | [14]; [15] -12% | [14]; at 11.0 µM 0% | [14]; at 33.0 µM 11% | [14]; [16] 32% | [14]; at 50.0 µM 28.4% | [14]; at 100.0 µM 24% | [10]; at 1.2 µM 5% | [10]; at 3.7 µM 7% | [10]; at 11.0 µM 11% | [10]; at 33.0 µM 22% | [10]; at 100.0 µM 33% | [11]; at 1.2 µM 3% | [11]; at 3.7 µM 8% | [11]; at 11.0 µM 9% | [11]; at 33.0 µM 28% | [11]; at 100.0 µM 43% | [12]; [15] 2% | [12]; [16] 49% | [12]; at 50.0 µM 69.5% | [13]; at 1.2 µM 4% | [13]; at 3.7 µM 6% | [13]; at 11.0 µM 3% | [13]; at 33.0 µM -2% | [13]; at 100.0 µM 11%
